# From PubChem BioAssay (NCATS)
# Inconclusive results are not listed. A number with no mark means an inactive call. Activity calls are given as the source filed them. The call rests on the fitted dose curve; in most records, active means well fitted inhibition curve with a large enough effect; inconclusive means small, poorly fitted or top-dose-only effect; inactive means flat fitted curve, though single readings scatter. Peptide text beside a SMILES is read from it.
# Test system: ECU
# Test: qHTS profiling for inhibitors of Plasmodium falciparum proliferation (AID 504749); further: nearly all actives have a fitted effect of over 60% in size;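 on activity, negative = inhibition: 0% = DMSO vehicle and full inhibition = artemisinin control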
# Details: P. falciparum in erythrocytes, SYBR Green DNA, 72 h; series mostly up to 12.8 µM; activity, negative = inhibition: at the top concentration
# Outline: (§1)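 P. falciparum-infected erythrocytes (0.3% parasitemia, 2.5% hematocrit) incubated with compound 72 h at 37 C, 5% CO2. Parasite DNA detected by SYBR Green after lysis, overnight at room temperature; normalised to 0.29 uM artemisinin and DMSO.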
# Potency means the concentration at half of the fitted maximal effect.
SMILES,"activity, negative = inhibition",Potency
CN(C)CCCOC1C(C(O)CO)OC2OC(C)(C)O[C@@H]21 (stereo partly specified),10.9% [at 28.7 µM],
CCC(C)C(=O)OC1CCC=C2C=CC(C)C(CCC3CC(O)CC(=O)O3)[C@@H]21 (stereo partly specified),-0.264% [at 28.7 µM],
CC(=O)OC1CCC2C3CCc4cc(O)ccc4C3CCC12C (stereo unspecified),9.59% [at 28.7 µM],
CC[C@@]12CCCN3CCc4c(n(c5ccccc45)[C@](O)(C(=O)OC)C1)C32 (stereo partly specified),-10.4% [at 28.7 µM],
NC(C(=O)O)[C@@H]1CC(Cl)=NO1 (stereo partly specified),,2240 nM (active)
CN1CC(=O)N=C1N,5.42% [at 28.7 µM],
OCC1OC([S-])[C@H](O)C(O)C1O.[Au+] (stereo partly specified),-26.9% [at 28.7 µM],
CC(C)C1CCC(C(=O)NC(Cc2ccccc2)C(=O)O)CC1 (stereo unspecified),-5.14% [at 28.7 µM],
CCC(CCC(C)C1CCC2C3CC=C4CC(O)CC[C@@]4(C)C3CC[C@@]12C)C(C)C (stereo partly specified),1.92% [at 28.7 µM],
C[C@]12CCC(=O)C=C1CCC1C2C(=O)C[C@]2(C)C1CC[C@]2(O)C(=O)CO (stereo partly specified),10.6% [at 28.7 µM],
OCC1O[C@H](OC2C(CO)O[C@@](O)(CO)C2O)C(O)C(O)C1O (stereo partly specified),12.6% [at 28.7 µM],
CC1(C)OC2CO[C@]3(COS(N)(=O)=O)OC(C)(C)OC3C2O1 (stereo partly specified),4.86% [at 28.7 µM],
CC1(C)OC2CC(=O)OC[C@@]23C1CC(=O)[C@]1(C)C3CC[C@@]2(C)C(c3ccoc3)OC(=O)C3O[C@@]321 (stereo partly specified),7.32% [at 28.7 µM],
CCOC(=O)C1=CC(OC(CC)CC)C(NC(C)=O)C(N)C1 (stereo unspecified),-9.79% [at 28.7 µM],
COC1C=CO[C@@]2(C)Oc3c(C)c(O)c4c(O)c(c5c(nc6cc(C)ccn65)c4c3C2=O)NC(=O)/C(C)=C\C=CC(C)C(O)[C@@H](C)C(O)C(C)[C@@H](OC(C)=O)C1C (stereo partly specified),,12600 nM (active)
COC(=O)C(Cc1ccccc1)NC(=O)C(N)CC(=O)O (stereo not drawn) (H-Asp-Phe-OMe; configuration not given here),22.7% [at 28.7 µM],
C[C@]12C=CC(=O)C=C1CCC1C2C(O)C[C@]2(C)C1CC[C@]2(O)C(=O)CO (stereo partly specified),6.79% [at 28.7 µM],

SMILES,"activity, negative = inhibition",Potency
CC1(C)S[C@H]2C(NC(=O)[C@@H](N)c3ccc(O)cc3)C(=O)N2[C@@H]1C(=O)O (stereo partly specified),2.17% [at 28.7 µM],
CC(C)=CCC[C@](C)(O)C1CC=C(C)CC1 (stereo partly specified),-4.01% [at 28.7 µM],
CO[C@]12C(COC(N)=O)C3=C(C(=O)C(C)=C(N)C3=O)N1CC1NC12 (stereo partly specified),,1410 nM (active)
C[C@]1(c2ccccc2)OC(C(=O)O)=CC1=O,0.808% [at 28.7 µM],
CC(=O)N[C@H](CC(C)C)C(=O)O,7.85% [at 28.7 µM],
COc1ccc2cc(C(C)CO)ccc2c1 (stereo unspecified),9.82% [at 28.7 µM],
COC1C=CO[C@@]2(C)Oc3c(C)c(O)c4c(O)c(c(C=NN5CCN(C)CC5)c(O)c4c3C2=O)NC(=O)/C(C)=C\C=CC(C)C(O)[C@@H](C)C(O)C(C)[C@H](OC(C)=O)C1C (stereo partly specified),,282 nM (active)
CC1CCC(C(C)C)C(=O)C1 (stereo unspecified),1.02% [at 28.7 µM],
CNC1CC(N)[C@H](O)[C@@H](O[C@@H]2OC(CO)C3OC4(OC(C(N)CO)C(O)C(O)C4O)O[C@@H]3[C@H]2O)C1O (stereo partly specified),15.2% [at 28.7 µM],
CCCC(=O)O[C@]1(C(=O)CO)CCC2[C@@H]3CCC4=CC(=O)CC[C@]4(C)C3C(O)C[C@]21C (stereo partly specified),5.45% [at 28.7 µM],
CC(=O)[C@]1(O)CCC2C3C=C(Cl)C4=CC(=O)C5CC5[C@@]4(C)C3CC[C@]21C (stereo partly specified),1.2% [at 28.7 µM],
CC(=O)N[C@@H]1C(O)OC(CO)C(O)C1O (stereo partly specified),8.42% [at 28.7 µM],
C/C1=C2N=C(/C=C3N=C(/C(C)=C4\[N-]C(C)(C5N=C1C(C)(CCC(=O)NCC(C)OP(=O)([O-])O[C@H]1C(O)C(n6cnc7cc(C)c(C)cc76)O[C@@H]1CO)C5CC(N)=O)C(C)(CC(N)=O)C4CCC(N)=O)C(C)(CC(N)=O)C\3CCC(N)=O)C(C)(C)C/2CCC(N)=O.[CH2-]C1OC(n2cnc3c(N)ncnc32)C(O)C1O.[Co] (stereo partly specified),5.48% [at 28.7 µM],
O=C1OC(CO)C(O)C(O)C1O (stereo unspecified),4.2% [at 28.7 µM],
CNC1C(OC2C(O[C@@H]3C(O)C(O)[C@@H](N=C(N)N)C(O)C3N=C(N)N)OC(C)[C@@]2(O)CO)OC(CO)C(O)C1O (stereo partly specified),2.52% [at 28.7 µM],
COc1cc(C2c3cc4c(cc3C(O[C@@H]3OC5COC(c6cccs6)OC5C(O)C3O)C3COC(=O)C23)OCO4)cc(OC)c1O (stereo partly specified),,2510 nM (active)
Nc1nc2ncc(CNc3ccc(C(=O)NC(CCC(=O)O)C(=O)O)cc3)nc2c(=O)[nH]1 (stereo unspecified),2.58% [at 28.7 µM],

# Test system: FAB9
# Test: as above
# Details: P. falciparum in erythrocytes, SYBR Green DNA, 72 h; series mostly up to 12.8 µM; activity, negative = inhibition: at the top concentration
# Outline: as §1
SMILES,"activity, negative = inhibition",Potency
CN(C)CCCOC1C(C(O)CO)OC2OC(C)(C)O[C@@H]21 (stereo partly specified),0.0521% [at 28.7 µM],
CCC(C)C(=O)OC1CCC=C2C=CC(C)C(CCC3CC(O)CC(=O)O3)[C@@H]21 (stereo partly specified),6.95% [at 28.7 µM],
CC(=O)OC1CCC2C3CCc4cc(O)ccc4C3CCC12C (stereo unspecified),0.838% [at 28.7 µM],
CC[C@@]12CCCN3CCc4c(n(c5ccccc45)[C@](O)(C(=O)OC)C1)C32 (stereo partly specified),7.52% [at 28.7 µM],
NC(C(=O)O)[C@@H]1CC(Cl)=NO1 (stereo partly specified),,2820 nM (active)
CN1CC(=O)N=C1N,8.4% [at 28.7 µM],
OCC1OC([S-])[C@H](O)C(O)C1O.[Au+] (stereo partly specified),-1.5% [at 28.7 µM],
CC(C)C1CCC(C(=O)NC(Cc2ccccc2)C(=O)O)CC1 (stereo unspecified),2.34% [at 28.7 µM],
CCC(CCC(C)C1CCC2C3CC=C4CC(O)CC[C@@]4(C)C3CC[C@@]12C)C(C)C (stereo partly specified),1.15% [at 28.7 µM],
C[C@]12CCC(=O)C=C1CCC1C2C(=O)C[C@]2(C)C1CC[C@]2(O)C(=O)CO (stereo partly specified),0.998% [at 28.7 µM],
OCC1O[C@H](OC2C(CO)O[C@@](O)(CO)C2O)C(O)C(O)C1O (stereo partly specified),-4.23% [at 28.7 µM],
CC1(C)OC2CO[C@]3(COS(N)(=O)=O)OC(C)(C)OC3C2O1 (stereo partly specified),9.67% [at 28.7 µM],
CC1(C)OC2CC(=O)OC[C@@]23C1CC(=O)[C@]1(C)C3CC[C@@]2(C)C(c3ccoc3)OC(=O)C3O[C@@]321 (stereo partly specified),12.4% [at 28.7 µM],
CCOC(=O)C1=CC(OC(CC)CC)C(NC(C)=O)C(N)C1 (stereo unspecified),5.33% [at 28.7 µM],
COC(=O)C(Cc1ccccc1)NC(=O)C(N)CC(=O)O (stereo not drawn) (H-Asp-Phe-OMe; configuration not given here),2.77% [at 28.7 µM],
C[C@]12C=CC(=O)C=C1CCC1C2C(O)C[C@]2(C)C1CC[C@]2(O)C(=O)CO (stereo partly specified),5.71% [at 28.7 µM],

SMILES,"activity, negative = inhibition",Potency
CC1(C)S[C@H]2C(NC(=O)[C@@H](N)c3ccc(O)cc3)C(=O)N2[C@@H]1C(=O)O (stereo partly specified),5.85% [at 28.7 µM],
CC(C)=CCC[C@](C)(O)C1CC=C(C)CC1 (stereo partly specified),0.932% [at 28.7 µM],
CO[C@]12C(COC(N)=O)C3=C(C(=O)C(C)=C(N)C3=O)N1CC1NC12 (stereo partly specified),,5010 nM (active)
C[C@]1(c2ccccc2)OC(C(=O)O)=CC1=O,9.18% [at 28.7 µM],
CC(=O)N[C@H](CC(C)C)C(=O)O,4.31% [at 28.7 µM],
COc1ccc2cc(C(C)CO)ccc2c1 (stereo unspecified),1.24% [at 28.7 µM],
CC1CCC(C(C)C)C(=O)C1 (stereo unspecified),10% [at 28.7 µM],
CNC1CC(N)[C@H](O)[C@@H](O[C@@H]2OC(CO)C3OC4(OC(C(N)CO)C(O)C(O)C4O)O[C@@H]3[C@H]2O)C1O (stereo partly specified),5.28% [at 28.7 µM],
CCCC(=O)O[C@]1(C(=O)CO)CCC2[C@@H]3CCC4=CC(=O)CC[C@]4(C)C3C(O)C[C@]21C (stereo partly specified),2.02% [at 28.7 µM],
CC(=O)[C@]1(O)CCC2C3C=C(Cl)C4=CC(=O)C5CC5[C@@]4(C)C3CC[C@]21C (stereo partly specified),0.38% [at 28.7 µM],
CC(=O)N[C@@H]1C(O)OC(CO)C(O)C1O (stereo partly specified),14.4% [at 28.7 µM],
C/C1=C2N=C(/C=C3N=C(/C(C)=C4\[N-]C(C)(C5N=C1C(C)(CCC(=O)NCC(C)OP(=O)([O-])O[C@H]1C(O)C(n6cnc7cc(C)c(C)cc76)O[C@@H]1CO)C5CC(N)=O)C(C)(CC(N)=O)C4CCC(N)=O)C(C)(CC(N)=O)C\3CCC(N)=O)C(C)(C)C/2CCC(N)=O.[CH2-]C1OC(n2cnc3c(N)ncnc32)C(O)C1O.[Co] (stereo partly specified),7.26% [at 28.7 µM],
O=C1OC(CO)C(O)C(O)C1O (stereo unspecified),9.98% [at 28.7 µM],
CNC1C(OC2C(O[C@@H]3C(O)C(O)[C@@H](N=C(N)N)C(O)C3N=C(N)N)OC(C)[C@@]2(O)CO)OC(CO)C(O)C1O (stereo partly specified),11.6% [at 28.7 µM],
COc1cc(C2c3cc4c(cc3C(O[C@@H]3OC5COC(c6cccs6)OC5C(O)C3O)C3COC(=O)C23)OCO4)cc(OC)c1O (stereo partly specified),,2240 nM (active)
Nc1nc2ncc(CNc3ccc(C(=O)NC(CCC(=O)O)C(=O)O)cc3)nc2c(=O)[nH]1 (stereo unspecified),3.93% [at 28.7 µM],
